Laboratory results published in the supplement of paper PMC12636033.
± gives the standard deviation of the averaged measurements. Whole data set: some 33,000 sequences, median “E-score (rank enrichment, -0.5 to 0.5)” near -0.0043, cut for the highest 2% near 0.24. This excerpt belongs to a sample that is enriched for the highest values.

The sequences below were run on 2Sp-muMax20 (muMax20 with two 2,6-bis(methyl)pyridine Cys staples) (assay: PBM 8-mer E-score (E-score (rank enrichment, -0.5 to 0.5)); higher = stronger preferential binding).
Experimental: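 Protein binding microarray (universal PBM chip covering all 10-mers in fixed probe flanks) with chemically synthesized human Max(13-93) bHLH-LZ analogs (not full-length Max) bearing noncanonical residues (hArg, Tha, Aib, Nle at 65) and aromatic Cys staples. Read-out per 8-mer (and its reverse complement): E-score (rank-based enrichment, -0.5 to 0.5) and Z-score of median probe intensity.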

Sequence	PBM 8-mer E-score
AGAACGCA	-0.0651 ± 0.016
CGCAAAAA	-0.00934 ± 0.005
ATACGTGA	-0.0748 ± 0.062
TACACTCA	0.0543 ± 0.059
ACATCACT	0.176 ± 0.046
ATACTACA	0.258 ± 0.033
AAAAAACT	0.0474 ± 0.0053
CTGTACAA	0.0666 ± 0.029
TAATATAA	0.242 ± 0.035
ATGTGAAA	0.319 ± 0.026
CGATATAG	0.116 ± 0.068
AGATACCG	-0.166 ± 0.039
ATGTGATA	0.288 ± 0.051
TAATATGA	0.135 ± 0.072
ATAACCAG	0.0292 ± 0.0095
ACGTGGCT	0.238 ± 0.019
ATAGTATC	0.0888 ± 0.11
AACAGATA	-0.0996 ± 0.022
CAAGGAGA	-0.133 ± 0.073
GCTTAGCA	0.039 ± 0.11
CCCCACAA	0.245 ± 0.013
CTCCCCTA	0.106 ± 0.087
ACCATGCT	0.211 ± 0.0076
CCGTCGGC	-0.232 ± 0.016
ACTGCTGC	0.0474 ± 0.025

Sequence	PBM 8-mer E-score
ATTGTACC	0.0323 ± 0.019
CCATTCGC	-0.13 ± 0.11
AGCGCGCC	0.123 ± 0.087
AGGCCCGA	-0.161 ± 0.0046
TCCCCAAA	0.256 ± 0.079
ATATTAAT	0.318 ± 0.08
AAAAATAT	0.244 ± 0.024
AGTGTAAT	0.114 ± 0.14
ACGTGATG	0.244 ± 0.0044
ATGGGCGA	0.0316 ± 0.058
GATGCTGA	-0.077 ± 0.021
CCCCTCCA	0.236 ± 0.033
AGATATAC	0.146 ± 0.046
GATATAAA	0.191 ± 0.046
ACCCCACG	0.0387 ± 0.033
CACATCTA	0.258 ± 0.014
ATAACCAC	0.243 ± 0.014
GACTTGTA	0.124 ± 0.17
TTCTAAAA	-0.19 ± 0.05
GTACGCAA	-0.0841 ± 0.033
TGCGCACA	0.124 ± 0.025
CGGGTCAC	-0.118 ± 0.034
GGCGCACC	-0.281 ± 0.032
ACTTAATA	0.156 ± 0.042
AGGCTAGA	-0.144 ± 0.033

Sequence	PBM 8-mer E-score
GCACGTAC	0.0252 ± 0.017
CAACCTCG	-0.194 ± 0.05
CGTATAAG	0.0589 ± 0.0073
GGATTACC	0.0419 ± 0.024
AGACCGAG	-0.0567 ± 0.059
TCGTCTCA	-0.0634 ± 0.048
ACACAGTG	0.0818 ± 0.048
GTTGTTTA	0.247 ± 0.0077
TACATAAA	0.229 ± 0.018
CCCCCTTC	-0.195 ± 0.12
ACTATTAA	0.157 ± 0.022
CCATGCGA	0.0984 ± 0.026
AAAAGCTA	0.141 ± 0.049
CCATTTAC	0.106 ± 0.12
CGACCACC	-0.142 ± 0.0047
ATGTGTTA	0.197 ± 0.14
AGGGCGAA	-0.00371 ± 0.021
CTTAACAC	0.164 ± 0.016
ACTGTGGC	-0.025 ± 0.13
ACATCATC	0.047 ± 0.02
CTTACCAC	0.0166 ± 0.11
CTTCGGAA	-0.0272 ± 0.017
ATTTTGTA	0.239 ± 0.12
AAACTTAT	0.203 ± 0.022
CGGTATCA	-0.1599 ± 0.00081

Sequence	PBM 8-mer E-score
TCGTCCAA	-0.0225 ± 0.01
CTACAAGC	-0.0442 ± 0.059
GACTCAGC	-0.176 ± 0.036
ATTATACG	0.125 ± 0.014
ATCTTAAT	0.165 ± 0.044
GGTTACTA	-0.067 ± 0.092
ACACGTGG	0.3868 ± 0.00064
ATACTAAC	0.245 ± 0.041
ACGTCCCG	-0.326 ± 0.046
GGCATGCA	0.0431 ± 0.062
AAGGGGGG	-0.275 ± 0.053
CATAATTC	-0.0185 ± 0.041
AGCTGTGG	-0.0756 ± 0.04
CATGGCTC	0.0571 ± 0.018
ATTACCCA	0.288 ± 0.037
GATTCACA	0.0451 ± 0.093
CTAACCAA	-0.0414 ± 0.074
CGTAATAG	0.118 ± 0.1
AGGAGCCC	0.00737 ± 0.03
GGGAATGA	0.26 ± 0.057
GCCTTGAC	-0.0306 ± 0.049
CAGCCCCA	0.196 ± 0.033
GCATTACC	-0.136 ± 0.01
TTATTGAA	0.3 ± 0.049
ATGCATGC	0.262 ± 0.048

Sequence	PBM 8-mer E-score
CGACTCCC	-0.0206 ± 0.024
CCGATCGC	0.00661 ± 0.018
AAGGCGTG	-0.0484 ± 0.012
AAAATAGC	-0.0165 ± 0.011
CGCGCGCG	0.2 ± 0.077
GTCCTTGA	-0.198 ± 0.017
CTGATACA	-0.0277 ± 0.11
ATCATGAA	0.144 ± 0.037
CAAGATAA	0.276 ± 0.014
GTCTGGAA	-0.0499 ± 0.016
AATAAAAC	0.223 ± 0.072
ATCATGTA	0.113 ± 0.059
AAGCATCC	-0.0641 ± 0.07
CTAGAATA	0.108 ± 0.076
AGAACGGC	0.0294 ± 0.038
GTGTACTA	0.0822 ± 0.031
ACAATTAT	0.139 ± 0.091
ATGGTATC	0.165 ± 0.011
AAACATAA	0.289 ± 0.0052
GACAGGTC	-0.12 ± 0.088
CACAGCGG	-0.125 ± 0.059
ATACAAGA	0.0902 ± 0.1
CCACGCGA	0.112 ± 0.0062
AGCATGAA	0.174 ± 0.04
ACTGACTA	-0.00544 ± 0.014

Sequence	PBM 8-mer E-score
CAAATGAC	-0.036 ± 0.036
TAGTCAAA	0.27 ± 0.033
AATGTGGG	0.246 ± 0.00061
AACGCCTT	-0.0913 ± 0.021
CACATCTG	-0.0474 ± 0.049
ACGCACGA	0.0583 ± 0.035
TGTTCCAA	-0.0197 ± 0.029
TAAGATAA	0.0454 ± 0.027
ACACCGAA	-0.0827 ± 0.029
ATTTTGCA	0.143 ± 0.086
CATGTTAC	0.256 ± 0.018
ACAAGTCG	0.0191 ± 0.009
AACACGTG	0.4615 ± 0.0029
AACCCCCA	-0.297 ± 0.061
AACAAAAA	-0.0104 ± 0.045
CACGAAAC	0.164 ± 0.018
TGACCTCA	-0.183 ± 0.016
ATAACAAT	0.244 ± 0.022
ATTACATC	0.126 ± 0.094
CAATTGGC	0.244 ± 0.016
CCAAACTA	0.241 ± 0.0054
CCATGTAG	0.148 ± 0.0044
CGGAATGA	-0.155 ± 0.06
GCAATTGA	0.0718 ± 0.079
GCGTCCAA	0.016 ± 0.062

Sequence	PBM 8-mer E-score
ACAAACTA	0.115 ± 0.0062
ATATAACC	0.134 ± 0.069
ATGTAAAA	0.274 ± 0.016
AATATTTC	0.0962 ± 0.04
AGCATTAA	0.209 ± 0.0096
ATACCAGG	-0.136 ± 0.023
CATAACTA	0.0886 ± 0.054
CTATTCAG	0.00673 ± 0.056
GCCCGCCA	-0.0439 ± 0.026
ACGCATAA	0.164 ± 0.07
GTTAACTA	0.2576 ± 0.002
AGACGTGA	0.0537 ± 0.03
GGGCGTCA	0.12 ± 0.063
ATACGTAA	0.119 ± 0.077
GGCTTACC	-0.108 ± 0.026
CGGCTTCC	-0.166 ± 0.13
ACATAGTA	0.118 ± 0.076
TGTATAAA	0.254 ± 0.018
CTTGACGA	0.00312 ± 0.0077
GATGTACA	0.165 ± 0.009
CGCCCAAA	0.0607 ± 0.014
ATAATCAT	0.27 ± 0.013
